# In PubChem BioAssay (Tox21):
# Records with an inconclusive call do not appear. Active and inactive are the calls of the source. The call rests on the fitted dose curve; in most records, active means well fitted inhibition curve with a large enough effect in the signal ratio in the repeat runs (not every such curve was filed as active); inconclusive means weak or mixed curves, or effect the other way; inactive means no such curve, though single readings can be large or run the other way; the % refers to the signal ratio.
# Target: Estrogen receptor beta (Homo sapiens) (UniProt Q92731)
# Experiment: qHTS assay to identify small molecule antagonists of the estrogen receptor beta (ER-beta) signaling pathway (AID 1259378)
# Details: ER-beta-UAS-bla HEK293T, beta-lactamase FRET ratio, 16 h; series mostly up to 92.4 µM; activity, negative = inhibition: at the top concentration
# Description: National Center for Advancing Translational Sciences [NCATS]
# NIH Chemical Genomics Center [NCGC]
# U.S. Environmental Protection Agency [EPA]
# National Institutes of Environmental Health Sciences [NIEHS]
# National Toxicology Program [NTP]
# U.S. Food and Drug Administration [FDA]
# Estrogen receptor (ER), a nuclear hormone receptor, plays an important role in development, metabolic homeostasis and reproduction. Two subtypes of ER, ER-alpha and ER-beta, have similar expression patterns with some uniqueness in both types. Endocrine disrupting chemicals (EDCs) and their interactions with steroid hormone receptors like ER causes disruption of normal endocrine function. To identify the compounds that inhibit ER signaling, an ER-beta-UAS-bla GripTite cell line (Life Technologies, Madison, WI, USA) containing a beta-lactamase reporter gene under the control of an UAS response element was used to screen Tox21 10K compound library.
# Tox21 Assay Protocol Summary:
# ER-beta-UAS-bla HEK293T cells were dispensed at 2,000 cells/4 uL of assay medium containing 2% charcoal stripped FBS per well into black wall/clear-bottom 1536-well plates using a Multidrop Combi (ThermoFisher Scientific, Waltham, MA) dispenser. After the assay plates were incubated at a 37C and 5% CO2 for 6 hr, 23 nL of compounds dissolved in DMSO, positive controls or DMSO only was transferred to the assay plate by a Pintool station (Kalypsys, San Diego, CA), followed by addition of 1 uL (1nM as final concentration) of 17-beta-estradiol (E2) in assay medium using a BioRAPTR FRD (Flying Reagent Dispenser, Aurora Discovery, San Diego, CA). The plates were incubated at 37C and 5% CO2 for 16 hr. Then 1 uL of LiveBLAzerTM B/G FRET substrate was added using a Flying Reagent Dispenser, the plates were incubated at room temperature for 2 hours, and fluorescence intensity was measured by an Envision plate reader (PerkinElmer, Shelton, CT).
# On the % scale 0 is the no-effect control and ±100 the full control effect.
# Chain of Estrogen receptor beta (Homo sapiens) (Q92731 whole entry, looked up): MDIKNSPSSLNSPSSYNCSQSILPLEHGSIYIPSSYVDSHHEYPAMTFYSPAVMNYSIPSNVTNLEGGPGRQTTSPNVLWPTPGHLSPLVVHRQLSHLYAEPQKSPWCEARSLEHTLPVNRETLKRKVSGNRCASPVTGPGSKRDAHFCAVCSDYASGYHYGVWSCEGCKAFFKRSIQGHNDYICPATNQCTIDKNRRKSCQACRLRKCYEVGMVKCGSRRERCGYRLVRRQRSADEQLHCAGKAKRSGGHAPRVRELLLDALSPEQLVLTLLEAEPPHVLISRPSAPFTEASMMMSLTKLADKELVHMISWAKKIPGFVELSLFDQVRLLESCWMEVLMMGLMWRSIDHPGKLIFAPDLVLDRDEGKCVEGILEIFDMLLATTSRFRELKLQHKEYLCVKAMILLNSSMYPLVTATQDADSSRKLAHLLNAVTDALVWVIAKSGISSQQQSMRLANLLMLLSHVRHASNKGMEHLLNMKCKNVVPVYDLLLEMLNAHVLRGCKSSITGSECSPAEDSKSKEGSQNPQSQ
row,Compound,"activity, negative = inhibition"
1,CC(CN)CC(C)(C)CCN (stereo not given),1.97% [at 240 µM] (inactive)
2,CC/C=C\CC1=C(C)CCC1=O,4.22% (inactive)
3,CC(=O)Nc1ccc(S(=O)(=O)Cl)cc1,3.79% (inactive)
4,CNC(=O)[C@H]1O[C@@H](n2cnc3c(NCc4cc(Cl)ccc4OCc4cc(C)no4)ncnc32)[C@H](O)[C@@H]1N,9.1% (inactive)
5,COCCOCCOCCOCCOCCO,8.12% (inactive)
6,BrCc1cccc(Oc2ccccc2)c1,-22.9% (inactive)
7,O=P(O)(O)OP(=O)(O)O,16.8% (inactive)
8,O=C1CCCC(=O)O1,-9.48% (inactive)
9,N#Cc1ccc(C(=O)O)cc1,8.44% (inactive)
10,Oc1cn2c(n1)Nc1ccc(Cl)c(Cl)c1C2,0.533% [at 19 µM] (inactive)
11,CC(C)C[C@H](NC(=O)CNC(=O)[C@H](Cc1ccc(O)cc1)NC(=O)[C@H](CO)NC(=O)[C@H](Cc1c[nH]c2ccccc12)NC(=O)[C@H](Cc1cnc[nH]1)NC(=O)[C@@H]1CCC(=O)N1)C(=O)N[C@@H](CCCN=C(N)N)C(=O)N1CCC[C@H]1C(=O)NCC(N)=O (stereo in doubt),-1.54% [at 42.5 µM] (inactive)
12,CC(C)N(c1ccccc1)C(C)C,-0.397% (inactive)
13,O=C1O[C@@H]2[C@@H](O)[C@H](O)O[C@@H]2[C@H]1O,7.66% (inactive)
14,CC1(C)S[C@@H]2[C@H](N=CN3CCCCCC3)C(=O)N2[C@H]1C(=O)O,-4.65% [at 42.5 µM] (inactive)
15,CN1CCN(CC(=O)N2c3ccccc3C(=O)Nc3cccnc32)CC1,0.518% [at 8.39 µM] (inactive)
16,C=COCCOCCOCCOC=C,-3.53% (inactive)
17,CCCOC(OCCC)OCCC,1.36% (inactive)
18,CCCCCCCCC1CCC(=O)O1 (stereo not given),0.303% (inactive)
19,CCOC(=O)CC(=O)c1ccccc1,3.03% (inactive)
20,O=C(NCCN1CCOCC1)c1ccc(Cl)cc1,10.6% [at 42.5 µM] (inactive)

row,Compound,"activity, negative = inhibition"
1,C[C@H](CCC(=O)O)[C@H]1CC[C@H]2[C@@H]3C(=O)C[C@@H]4CC(=O)CC[C@]4(C)[C@H]3CC(=O)[C@]12C,2.26% [at 42.5 µM] (inactive)
2,C=C(C)C(=O)OCC(C)(C)COC(=O)C(=C)C,0.248% (inactive)
3,CC(C)(C)c1nnc(NS(=O)(=O)c2ccc(N)cc2)s1,6.94% [at 42.5 µM] (inactive)
4,N[C@@H](CCC(=O)Nc1ccc([N+](=O)[O-])cc1)C(=O)O,-2.25% (inactive)
5,CC(N)C(=O)OC(C)(C)Cc1ccc(Cl)cc1 (stereo not given),3.98% [at 42.5 µM] (inactive)
6,CC(=O)NCc1c(I)c(NC(C)=O)c(I)c(C(=O)O)c1I,19.4% [at 42.5 µM] (inactive)
7,CC1=C(C(=O)O)N2C(=O)[C@@H](NC(=O)[C@H](N)c3ccc(O)cc3)[C@H]2SC1,12.8% [at 42.5 µM] (inactive)
8,CC(C)CC(=O)O,3.16% (inactive)
9,COCCc1ccc(OCC2CO2)cc1 (stereo not given),21.1% [at 42.5 µM] (inactive)
10,C[C@@H](Oc1ccc(CNC(=O)c2cccnc2Oc2ccc3c(c2)OCO3)c(F)c1)C(=O)O,0.517% (inactive)
11,CC(C)CCCC(C)(C)O,12.7% (inactive)
12,CCN(C)C(=O)Oc1cccc([C@H](C)N(C)C)c1,9.31% [at 42.5 µM] (inactive)
13,NCCN1CCOCC1,1.66% (inactive)
14,CCN1CCc2nc(N)oc2CC1,12.5% [at 42.5 µM] (inactive)
15,O=C(CS(=O)Cc1ccco1)NC/C=C\COc1cc(CN2CCCCC2)ccn1 (stereo not given),21.8% [at 42.5 µM] (inactive)
16,CC(C)=O,5.67% (inactive)
17,Cc1nc2n(c(=O)c1CCN1CCC(c3noc4cc(F)ccc34)CC1)CCC[C@H]2O,0.444% [at 19 µM] (inactive)
18,NCCS,0.641% [at 42.5 µM] (inactive)
19,COc1nccnc1NS(=O)(=O)c1ccc(N)cc1,3.67% [at 42.5 µM] (inactive)
20,NS(=O)(=O)c1cc2c(cc1Cl)CN(C1CCCCC1)C2=O,-0.565% [at 42.5 µM] (inactive)
